MITF inh = inhibitors of human MITF. AlphaScreen MITF homodimerization, bead proximity signal. O75030. inhibition, % at 2.6 µM. 650,000 tested, 0.91% active; in the data active means inhibition above about 50%;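 further: 0% = vehicle wells with protein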
GPR151 ag = activates the human receptor GPR151; 650,000 tested, 1% active; Q8TDV0; activation, % at 11.2 µM; PathHunter beta-arrestin GPR151 cells, luminescence; in the data active means activation above about 4.9%;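 further: 0% = median of compound wells and 100% = cells with positive control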
FBW7 activator = activators of human E3 ligase FBW7. AlphaScreen FBW7–phospho-cyclin E peptide binding, activator screen. Q969H0. normalized activity (activation), % at 26.1 µM. 650,000 tested, 0.13% active; in the data active means normalized activity above about 1.9%;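 further: purified mutant Fbw7 with reduced substrate affinity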
TEAD-YAP block = TEAD-YAP interaction inhibition. inhibition, % at 9.12 µM. 640,000 tested, 1.4% active. HEK-TIYL cells, TEAD-Gal4/YAP UAS-luciferase luminescence. AID 1259422; in the data active means inhibition above about 32%;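 further: 0% = median of test compound wells and 100% = reference inhibitor wells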
GPR151 conf act = human GPR151 activation, confirmation screen; AID 1508609; activation, % at 11.2 µM; 6,700 tested, under 10 active; GPR151 PathHunter beta-arrestin cells, luminescence, 90 min; % of EA-reagent control over plate median; shares compounds with GPR151 ag;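 active means mean percent activation across replicates above the confirmation screen cutoff of 4.91%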
GPR119 counter = counter-screen for GPR151 activators: effect on human GPR119. 6,700 tested, 0.3% active. activation, % at 11.2 µM. GPR119 PathHunter beta-arrestin cells, luminescence, 90 min; 0 = compound-well median, 100 = enzyme-acceptor control. shares compounds with GPR151 ag;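 active means mean percent activation in the counterscreen above 29.09%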;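 further: counterscreen on off-target GPR119 to flag nonselective hits from the GPR151 activator screen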
Target sequence (Q8TDV5 whole entry, looked up): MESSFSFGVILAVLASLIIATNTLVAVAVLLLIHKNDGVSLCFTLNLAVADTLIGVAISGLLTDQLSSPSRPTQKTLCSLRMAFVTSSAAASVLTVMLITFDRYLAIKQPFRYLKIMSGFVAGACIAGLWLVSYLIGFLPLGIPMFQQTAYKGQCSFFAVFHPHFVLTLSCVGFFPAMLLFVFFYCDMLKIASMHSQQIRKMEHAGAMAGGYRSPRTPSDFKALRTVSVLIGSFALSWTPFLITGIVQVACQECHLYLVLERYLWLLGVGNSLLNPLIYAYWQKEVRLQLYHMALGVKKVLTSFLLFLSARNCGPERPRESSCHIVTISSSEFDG
* hit, by the source's call; . = no result shown; ! = not confirmed by another sample. Rows were chosen to be rich in hits. Some 3.5% of all compounds tested hit in one or more screens of this group.

SMILES | MITF inh | GPR151 ag | FBW7 activator | TEAD-YAP block | GPR151 conf act | GPR119 counter
O/N=C1\CCCC\C1=C\c1ccco1 | 4 | 2 | 0 | -13 | . | .
COCCNc1ccnc2c(-c3ccc(C(=O)NC4CC4)cc3)cnn12 | -283 | 1 | 0 | 1 | . | .
O=C(c1cccc(OC2CCN(CC3CC=CCC3)CC2)c1)N1CCOCC1 (centres undefined) | -1 | 0 | 0 | 4 | . | .
Cc1ccc(OCCN2CCNCC2)c(C)c1 | 44 | 0 | 0 | -6 | . | .
CCCC1=NN2C(=N)/C(=C/c3ccc(-c4ccc(C(=O)OCC)cc4)o3)C(=O)N=C2S1 | 3 | 5.2* | 0 | 0 | 1 | 19
Nc1ccn([C@@H]2O[C@H](CO)[C@@H](O)C2(F)F)c(=O)n1 | -2 | 8.7*! | 0 | -29 | 0 | 1
CCCCC/C=C/C=C1/C(=O)C[C@H](O)[C@@H]1C/C=C\CCCC(=O)O | 15 | 5.6* | . | . | 0 | -9
Cc1ccc(NC(=O)C(CC(=O)O)C2CCCO2)cc1 (centres undefined) | 4 | 19* | 0 | -5 | 1 | -3
CC(=O)Nc1ccc(C2OC3=C(C(=O)CC(C)(C)C3)C(N)=C2C#N)cc1 (centres undefined) | 4 | 5.6* | 0 | 9 | 1 | -1
COc1cc(OC)c(S(=O)(=O)N2CCCc3ccccc32)cc1NC(C)=O | 11 | 6.1* | 0 | -3 | 0 | 2
O=C(NC1CCCc2ccccc21)c1ccc(CN2CCOCC2)[nH]c1=O (centres undefined) | 4 | -1 | 0 | 15 | . | .
O=C(/C=C/c1cccs1)NC(=S)Nc1cc([N+](=O)[O-])ccc1O | 34 | 5.4* | 0 | -12 | 0 | -7
C/C(N)=C(/C#N)C(=O)COC(=O)c1ccc2c(c1)C(=O)N(c1cc(C)ccc1C)C2=O | -1 | 2 | 0 | 12 | . | .
CCOc1ccc(N2C(=O)NC(=O)/C(=C\c3ccc(O)c(OC)c3)C2=O)cc1 | 14 | 1 | 0 | 3 | . | .
Cc1ccc(NC(=O)c2ccccc2NC(=O)c2cc3ccccc3oc2=O)c(C(=O)c2ccccc2)c1 | -1 | 2 | 0 | 5 | . | .
O=C(O)CNS(=O)(=O)Cc1ccccc1 | -7 | -1 | 0 | -2 | . | .
CCN(c1ccccc1)S(=O)(=O)c1ccc(=O)[nH]c1 | 13 | 6.3* | 1 | 10 | -1 | -3
O=C1CCCN1CCCNc1nc(NCCN2CCOCC2)nc2c1ncn2-c1ccsc1 | -2 | -1 | 0 | 18 | . | .
COc1ccc(CCNC(=O)c2cnc(Nc3ccc(-n4ccnc4)cc3)s2)cc1 | 4 | 1 | 0 | -2 | . | .
COc1cc2c(cc1C1NC(=S)NC(C)=C1C(=O)N(C)C)CCCC2 (centres undefined) | 0 | 8.9* | 0 | 6 | 0 | -2
CCCc1cc(C(N)=O)c(NC(=O)C2CCCO2)s1 (centres undefined) | 21 | 10* | 0 | -1 | 1 | 14
Cc1ccccc1OCCCC(=O)Nc1nc(-c2ccccc2)cs1 | -14 | 7.1* | 0 | -1 | -1 | 0
Cc1ccc(Nc2nc(-c3ccc(C)cc3)nc3ccccc23)cc1 | 12 | -2 | 0 | 7 | . | .
CN1CCCN(Cc2ccc(F)cc2)CC1 | 49 | 6.0* | 0 | -3 | 0 | 17
CCOc1ncccc1C(=O)Nc1ccc2c(C)cc(=O)oc2c1 | 5 | -1 | 0 | -3 | . | .
SMILES | MITF inh | GPR151 ag | FBW7 activator | TEAD-YAP block | GPR151 conf act | GPR119 counter
COc1ccc(Cl)cc1NC(=O)CCn1nc(C)c(C)c1C | 4 | 0 | 0 | -15 | . | .
COc1cccc(/C=N/Nc2nnc3c(n2)[nH]c2ccccc23)c1 | 17 | 0 | 0 | -31 | . | .
COc1ccccc1OCC(=O)Nc1ccc(S(=O)(=O)NC(C)=O)cc1 | 0 | 16* | 0 | 12 | -1 | -9
CC(C)N(CCNC(=O)c1cnc(Oc2ccccc2)s1)C(C)C | 42 | -1 | 0 | 5 | . | .
COc1ccc(Cl)cc1C(=O)n1nc(C)cc1C | 27 | 9.6* | 0 | -5 | 0 | 0
CC(C)(C)CN1CCCC(CNS(=O)(=O)c2cccc3cccnc23)C1 (centres undefined) | 19 | 6.4* | 0 | 3 | 0 | -8
CC(C)C(c1nnnn1Cc1ccco1)N1CCN(Cc2ccc(Cl)cc2)CC1 (centres undefined) | -6 | 1 | 0 | 15 | . | .
Cn1c2ccccc2c(=O)c2c(=O)n(Cc3ccccc3)c(-c3ccco3)nc21 | -2 | 0 | 0 | 4 | . | .
CCOc1ccc(NC(=O)CNC(=O)c2ccc(C(C)(C)C)cc2)cc1 | 8 | 9.1* | 0 | 8 | 0 | -9
COc1cccc(N2CCN(S(=O)(=O)c3ccc(F)cc3)CC2)c1 | 19 | 1 | 0 | -10 | . | .
COc1ccc(CN2CCOCC2)cc1OC | 11 | 0 | 0 | -7 | . | .
Nc1c(C(=O)O)[nH]c(=O)[nH]c1=O | 18 | 5.1* | 0 | 4 | 0 | -8
O=C(c1ccccc1Cl)N1N=C(c2cccnc2)CC1c1ccccc1O (centres undefined) | 9 | 6.7* | 0 | 15 | -1 | 6
COC(=O)c1ccc(Cl)cc1NC(=O)N(C(C)C)C1CCN(C(C)=O)CC1 | 1 | 7.0* | 0 | -9 | 2 | -1
CS(=O)(=O)Nc1nc(CC(=O)O)cs1 | -5 | 5.2* | 0 | 3 | 0 | 6
CCOc1cc(CN2CCN(Cc3cc(OC)c(OC)cc3OC)CC2)ccc1OC | 7 | 0 | 0 | 5 | . | .
CCc1ccc(CN2CCC3(CCC(CNC(=O)C(C)C)O3)CC2)cc1 (centres undefined) | -4 | 0 | 0 | -6 | . | .
CCOC(=O)COc1ccc(S(=O)(=O)NC(C)CC)cc1 (centres undefined) | -4 | 5.3* | 0 | 4 | 0 | 9
Cc1nc2ccc(C(=O)NCc3ccco3)cc2nc1C | 3 | -1 | 0 | 1 | . | .
Cc1nn(C)c(C)c1-c1nc(NCCCN2CCCC2=O)c2ncn(C3CCCCC3)c2n1 | -11 | 5.8* | 0 | -15 | -1 | -8
CCN(CCCNC(=O)c1cc(-c2ccccn2)nc2ccccc12)c1cccc(C)c1 | -2 | 8.0* | 0 | -2 | 0 | 3
N#CC1=C(N)Oc2c(ccc3ccccc23)C1c1ccccc1 (centres undefined) | 21 | -2 | 1 | 23 | . | .

Compound activity from PubChem BioAssay.
